Test results as given in PubChem BioAssay (NCATS).
Results filed as inconclusive are left out. The source made the active and inactive calls. Calls come from the whole dose curve; as a rule, active = well fitted cell-killing curve with a large enough effect; inconclusive = small, poorly fitted or top-dose-only effect, or effect the other way; inactive = flat fitted curve, though single readings scatter.

Experiments:
Assay in all cases: Primary qHTS to identify gynecologic anti-cancer compounds using libraries of approved drugs and bioactive compounds (AID 1345084); note: nearly all actives have a fitted effect of over 55% in size
C33A = conditions: Gynecologic cancer cell panel viability, ATPlite luminescence, 48 h; series mostly up to 57.5 µM
Method in brief: (§1)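 Cells, 1,000 per well, were allowed to settle for 16 h at 37 C before compound addition. Five concentrations were tested for 48 h, and viability was read by ATPlite luminescence after 15 min at room temperature.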

CAOV3 = conditions: Gynecologic cancer cell panel viability, ATPlite luminescence, 48 h; series mostly up to 57.5 µM
Method in brief: as §1

CASKI = conditions: Gynecologic cancer cell panel viability, ATPlite luminescence, 48 h; series mostly up to 57.5 µM
Method in brief: as §1

Es-2 = conditions: Gynecologic cancer cell panel viability, ATPlite luminescence, 48 h; series mostly up to 57.5 µM
Method in brief: as §1

HeLa = conditions: Gynecologic cancer cell panel viability, ATPlite luminescence, 48 h; series mostly up to 57.5 µM
Method in brief: as §1

Hek293T = conditions: Gynecologic cancer cell panel viability, ATPlite luminescence, 48 h, control line for the selectivity index; series mostly up to 57.5 µM
Method in brief: as §1

JEG-3 = conditions: Gynecologic cancer cell panel viability, ATPlite luminescence, 48 h; series mostly up to 57.5 µM
Method in brief: as §1

OV90 = conditions: Gynecologic cancer cell panel viability, ATPlite luminescence, 48 h; series mostly up to 57.5 µM
Method in brief: as §1

PA-1 = conditions: Gynecologic cancer cell panel viability, ATPlite luminescence, 48 h; series mostly up to 57.5 µM
Method in brief: as §1

SKOV3 = conditions: Gynecologic cancer cell panel viability, ATPlite luminescence, 48 h; series mostly up to 57.5 µM
Method in brief: as §1

Tov-21-G = conditions: Gynecologic cancer cell panel viability, ATPlite luminescence, 48 h; series mostly up to 57.5 µM
Method in brief: as §1

Tov112D = conditions: Gynecologic cancer cell panel viability, ATPlite luminescence, 48 h; series mostly up to 57.5 µM
Method in brief: as §1

Measured: Potency

Nc1nc(-n2cc(C(=O)O)c(=O)c3cc(F)c(N4CC(O)C4)c(Cl)c32)c(F)cc1F
inactive: C33A | CAOV3 | CASKI | Es-2 | HeLa | Hek293T | JEG-3 | OV90 | PA-1 | SKOV3 | Tov-21-G | Tov112D

C=C[C@H]1[C@H](O[C@@H]2O[C@H](CO)[C@@H](O)[C@H](O)[C@H]2O)OC=C(C(=O)OC)[C@H]1CC(=O)O
inactive: C33A | CAOV3 | CASKI | Es-2 | HeLa | Hek293T | JEG-3 | OV90 | PA-1 | SKOV3 | Tov-21-G | Tov112D

C=C1OC2CC(C(=O)O)C=CC2NC1=O (stereo not given)
inactive: C33A | CAOV3 | CASKI | Es-2 | HeLa | Hek293T | JEG-3 | OV90 | PA-1 | SKOV3 | Tov-21-G | Tov112D

CC1(C)CCCC2(C)C(C(=O)O)=CCC12 (stereo not given)
inactive: C33A | CAOV3 | CASKI | Es-2 | HeLa | Hek293T | JEG-3 | OV90 | PA-1 | SKOV3 | Tov-21-G

CC1OC2OC(=O)C3(C)CC4=C(CO)C5=C(CC(=O)C4(C)C(C1=O)C23)C(C)(C)OC(=O)C5 (stereo not given)
inactive: C33A | CAOV3 | CASKI | Es-2 | HeLa | Hek293T | JEG-3 | OV90 | PA-1 | SKOV3 | Tov-21-G | Tov112D

COc1ccc(C(O)C(C)OC2OC(CO)C(O)C(O)C2O)cc1 (stereo not given)
inactive: C33A | CAOV3 | CASKI | Es-2 | HeLa | Hek293T | JEG-3 | OV90 | PA-1 | SKOV3 | Tov-21-G | Tov112D

CC1=CC(=O)CC(C)(CO)C1(O)/C=C/C(C)O[C@@H]1O[C@H](CO)[C@@H](O)[C@H](O)[C@H]1O (stereo not given in full)
inactive: C33A | CAOV3 | CASKI | Es-2 | HeLa | Hek293T | JEG-3 | OV90 | PA-1 | SKOV3 | Tov-21-G | Tov112D

COc1ccc(-c2c(-c3cc(C(=O)O)ccn3)ncn2C)cc1
inactive: C33A | CAOV3 | CASKI | Es-2 | HeLa | Hek293T | JEG-3 | OV90 | PA-1 | SKOV3 | Tov-21-G | Tov112D

CC1=C(C)C(=O)OC(C(C)C2CCC3C4C5OC5C5(O)CC(OC6OC(CO)C(OC7OC(C)C(O)C(O)C7O)C(O)C6O)CC(O)C5(C)C4CCC23C)C1 (stereo not given)
inactive: C33A | CAOV3 | CASKI | Es-2 | HeLa | Hek293T | JEG-3 | OV90 | PA-1 | SKOV3 | Tov-21-G | Tov112D

COc1c2c(c(C)c3c1C(=O)OC3)OC1(C)CC(O)C34OC(OC)(OC3(C)C)C(O)CC4(C)C1C2 (stereo not given)
inactive: C33A | CAOV3 | CASKI | Es-2 | HeLa | Hek293T | JEG-3 | OV90 | PA-1 | SKOV3 | Tov-21-G | Tov112D

O=C(OC[C@@]1(O)CO[C@@H](O[C@H]2[C@H](Oc3ccc(O)cc3)O[C@H](CO)[C@@H](O)[C@@H]2O)[C@@H]1O)c1ccc(O)cc1
inactive: C33A | CAOV3 | CASKI | Es-2 | HeLa | Hek293T | JEG-3 | OV90 | PA-1 | SKOV3 | Tov-21-G | Tov112D

CC(O)/C=C/C1OC(=O)CC1Nc1ccc(C(=O)O)cc1 (stereo not given)
inactive: C33A | CAOV3 | CASKI | Es-2 | HeLa | Hek293T | JEG-3 | OV90 | PA-1 | SKOV3 | Tov-21-G | Tov112D

COC(=O)C1=CO[C@@H](O[C@@H]2O[C@H](CO)[C@@H](O)[C@H](O)[C@H]2O)[C@H]2[C@@H]1CC(OC)O[C@@H]2C (stereo not given in full)
inactive: C33A | CAOV3 | CASKI | Es-2 | HeLa | Hek293T | JEG-3 | OV90 | PA-1 | SKOV3 | Tov-21-G | Tov112D
